The text below walks through data of PubChem BioAssay.

Values joined by “and” are separate entries in the source; they are usually repeats but may differ in a detail not shown here. Identical values can stand only once. Active and inactive are the calls of the source. How the calls were made is not given here.

This experiment deals with L-lactate dehydrogenase (Plasmodium falciparum (isolate CDC / Honduras)) (UniProt Q27743). The experiment can be described thus: PfLDH activity inhibition – cell lysate, 3D7 strain, counter-screen for P. falciparum growth inhibition project (AID 2304).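 Further: 0% = vehicle and 100% = reference inhibitor.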 The conditions noted are these: P. falciparum 3D7 crude extract, LDH APAD/NBT absorbance; at 2 µM; active compounds read high. For orientation: The purpose of a counterscreen is to sort out artefacts and off-target activity.
Chain of L-lactate dehydrogenase (Plasmodium falciparum (isolate CDC / Honduras)) (Q27743 whole entry, looked up): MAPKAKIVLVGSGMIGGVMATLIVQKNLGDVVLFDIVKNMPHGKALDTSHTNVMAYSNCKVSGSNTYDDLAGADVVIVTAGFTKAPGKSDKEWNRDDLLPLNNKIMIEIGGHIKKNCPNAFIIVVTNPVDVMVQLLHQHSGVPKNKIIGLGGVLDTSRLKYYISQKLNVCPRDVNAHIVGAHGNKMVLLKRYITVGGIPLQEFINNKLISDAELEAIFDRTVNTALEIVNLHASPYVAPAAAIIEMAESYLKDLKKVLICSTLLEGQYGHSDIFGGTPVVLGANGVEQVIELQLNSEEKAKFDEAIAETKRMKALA
In the case of `COc1ccc(CC(C)NCC(O)c2cccc(Cl)c2F)cc1` (stereo unspecified), the inhibition is -6% (inactive).

Take `O=C(NC1CCC(CN2CCC(c3c[nH]c4ccccc34)CC2)CC1)c1cnn(-c2ccccc2)c1-c1ccccc1Cl` (stereo unspecified): the inhibition is -6% (inactive).

Regarding `COc1ccc(OC)c([C@H](O)[C@@H](C)NCc2cc(Cl)ccc2O)c1`, the inhibition is 4% (inactive). Then `OC1(CNCc2ccccc2)CCN(CCc2c[nH]c3ccc(F)cc23)CC1`, with -2% (inactive).

As for `CNC(=O)c1ccc2[nH]cc(C3CCN(CC4CCC(NC(=O)/C=C/c5ccccc5Cl)CC4)CC3)c2c1` (stereo unspecified), the inhibition is 3% (inactive). With `CC(Cc1ccc(SC(C)C)cc1)NCC(O)c1cccc(Cl)c1` (stereo unspecified) the figure was -3% (inactive); with `CS(=O)(=O)Nc1ccc2c(C3CCN(CC4CCN(C(=O)/C=C/c5ccc(Cl)c(Cl)c5)CC4)CC3)c[nH]c2c1`, -3% (inactive). Then `COC(=O)/C=C/c1ccc(C[C@@H](C)NC[C@H](O)c2cccc(C(F)(F)F)c2)cc1`, with -6% (inactive); and `COCCNCc1cccc(-c2ccc(CN(C(=O)Nc3ccccc3)C3CCN(Cc4ccccc4)CC3)cc2)c1`, with -4% (inactive). Then `Cc1ccc(C[C@@H](C)NC[C@H](O)c2cccc(C(F)(F)F)c2)cc1`, with -4% (inactive) and 1% (inactive); and `CC[C@H]1CN2CC[C@H]1C[C@H]2[C@H](O)c1cc(-c2cccc(C)c2)nc2ccc(OC)cc12`, with 3% (inactive). Take `CC(C)NC(=O)Cn1cc(C2CCN(CC3CCN(C(=O)/C=C/c4ccc(Cl)c(Cl)c4)CC3)CC2)c2ccccc21`: the inhibition was -2% (inactive). With `Cc1ccc(C)c(N2CCN(Cc3ccccc3O)CC2)c1` the figure was 5% (inactive); with `O=C(/C=C/c1ccc(Cl)c(Cl)c1)NCCCCCN1C2CCC1CC(c1c[nH]c3ccccc13)C2` (stereo unspecified), -1% (inactive).

Turning to `CC(Cc1ccc(SC(C)(C)C)cc1)NCC(O)c1cccc(Cl)c1` (stereo unspecified), the inhibition is -7% (inactive). With `CC(C)CNCc1ccc(-c2cccc(CN(C(=O)Nc3ccccc3)C3CCN(Cc4ccccc4)CC3)c2)cc1`, the inhibition is 4% (inactive).

Regarding `C=C[C@H]1CN2CC[C@@H]1C[C@H]2[C@H](O)c1cc(-c2ccc(F)cc2)nc2ccc(OC)cc12`, the inhibition was -1% (inactive). As to `Cc1cccc(C(=O)Nc2ccnc(N(C)C3CCN(CC(C)C)CC3)c2)c1`, the inhibition was -2% (inactive).

Regarding `Cc1ccccc1CNCC(O)c1cccc(C(F)(F)F)c1` (stereo unspecified), the inhibition was -4% (inactive).

As to `CNCCN(C)C(=O)Oc1c(Cl)c(C)nc(C)c1-c1ccc(Oc2ccc(OC(F)(F)F)cc2)cc1`, the inhibition was -2% (inactive). Then `O=C(/C=C/c1ccc(Cl)c(Cl)c1)NCCC1CCC(N2CCC(c3c[nH]c4ccc(O)cc34)CC2)CC1` (stereo unspecified), with -7% (inactive); and `CN(c1cc(NC(=O)c2cccs2)ccn1)C1CCN(Cc2ccccc2)CC1`, with -1% (inactive).

With `O=C(C=C1c2ccccc2-c2ccccc21)NC1CCC(CN2CCC(c3c[nH]c4ccccc34)CC2)CC1` (stereo unspecified), the inhibition was 4% (inactive) and 1% (inactive).

For `CC(=O)N(Cc1ccccc1-c1cccc(CNCc2ccc3c(c2)OCO3)c1)C1CCN(Cc2ccccc2)CC1`, the inhibition is -3% (inactive).

For the compound `CC(Cc1ccc(OCCOc2ccccc2)cc1)NCC(O)c1cccc(C(F)(F)F)c1` (stereo unspecified), the inhibition is -6% (inactive). With `CC(=O)Nc1ccc2[nH]cc(C3CCN(CC4CCN(C(=O)/C=C/c5ccc(Cl)c(Cl)c5)CC4)CC3)c2c1` the figure was -1% (inactive); with `CC(Cc1ccc(OCCCCOc2ccccc2)cc1)NCCCc1nc2ccccc2[nH]1` (stereo unspecified), 3% (inactive); with `FC(F)(F)c1ccc(NC(=S)NC2CCC(CN3CCC(c4c[nH]c5ccccc45)CC3)CC2)cc1` (stereo unspecified), 2% (inactive) and -1% (inactive). In the case of `COc1cccc(O)c1CNCC(O)c1cccc(C(F)(F)F)c1` (stereo unspecified), the inhibition is 4% (inactive).

Turning to `COc1ccc(CCNCc2ccc3nc(N)c(C)cc3c2)cc1`, the inhibition was 3% (inactive). As for `Brc1cnc(NC2=NCCN2)c(Br)c1`, the inhibition is -3% (inactive). Take `COc1ccc(C(=O)[C@H]2C[C@@H]2CN2CC=C(c3c[nH]c4ccccc34)CC2)cc1`: the inhibition is 1% (inactive).

With `Oc1ccc(CN2CCN(CCOC(c3ccc(F)cc3)c3ccc(F)cc3)CC2)cc1Cl`, the inhibition was -4% (inactive). Turning to `Oc1cc2c(cc1CN1CCN(Cc3ccccc3)CC1)CCC2`, the inhibition is 0% (inactive). As to `CN(CC(=O)N1CCN(S(=O)(=O)c2cccc(Cl)c2)CC1CN1CCCC1)c1ccc(Cl)c(Cl)c1` (stereo unspecified), the inhibition was -1% (inactive). With `O=C(/C=C/c1ccc(Cl)c(Cl)c1)N1CCC(CN2CCC(c3c[nH]c4cc(C(F)(F)F)ccc34)CC2)CC1` the figure was -5% (inactive).

Broadly, the inhibition is the drop in the measured response relative to a control, in per cent.
